Compounds with a hit are over-represented: about 9.2% of the library has one in this group of screens.
Rab9 prom act: Rab9 promoter activation; Huh7 Rab9 promoter-luciferase reporter, luminescence, 24 h; Potency, µM (top dose mostly 9.22 µM), for the others: at the highest dose activation, negative = inhibition, actives largely listed as activators; hit rate 2.8% among 320,000; also: % of control where 0% means no effect; nearly all actives have a fitted effect of over 60% in size
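Stable Rab9-luc Huh7, 1500 cells/well, 2 h settle; cmpd in DMSO, 24 h, 37 °C/5% CO2; luciferase reagent 10 min RT; luminescence.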
NPC1 promoter act: activates the NPC1 promoter | AID 485313 | Huh7 NPC1 promoter luciferase reporter, 24 h | hit rate 2.4% among 320,000 | Potency, µM (doses to about 9.22 µM), inactives show top-dose activation, most hits filed as activators; also: % of control where 0% means no effect; nearly all actives have a fitted effect of over 60% in size
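Luminescence read-out of NPC1 promoter-driven luciferase in stably transfected Huh7 cells; compounds delivered in DMSO and left 24 h at 37C, 5% CO2, qHTS titration format.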
FLuc counter: inhibits or activates purified firefly luciferase, miR-21 counter-screen. Potency, µM (doses to about 57.5 µM), inactives show top-dose activity change, negative = inhibition, most hits filed as inhibitors. AID 588342. hit rate 6.9% among 360,000. purified FLuc, Km substrates, luminescence inhibition. P08659;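 also: plate controls were vehicle for no effect and reference inhibitor for full effect; nearly all actives have a fitted effect of over 55% in size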
Target sequence (P08659 whole entry, looked up): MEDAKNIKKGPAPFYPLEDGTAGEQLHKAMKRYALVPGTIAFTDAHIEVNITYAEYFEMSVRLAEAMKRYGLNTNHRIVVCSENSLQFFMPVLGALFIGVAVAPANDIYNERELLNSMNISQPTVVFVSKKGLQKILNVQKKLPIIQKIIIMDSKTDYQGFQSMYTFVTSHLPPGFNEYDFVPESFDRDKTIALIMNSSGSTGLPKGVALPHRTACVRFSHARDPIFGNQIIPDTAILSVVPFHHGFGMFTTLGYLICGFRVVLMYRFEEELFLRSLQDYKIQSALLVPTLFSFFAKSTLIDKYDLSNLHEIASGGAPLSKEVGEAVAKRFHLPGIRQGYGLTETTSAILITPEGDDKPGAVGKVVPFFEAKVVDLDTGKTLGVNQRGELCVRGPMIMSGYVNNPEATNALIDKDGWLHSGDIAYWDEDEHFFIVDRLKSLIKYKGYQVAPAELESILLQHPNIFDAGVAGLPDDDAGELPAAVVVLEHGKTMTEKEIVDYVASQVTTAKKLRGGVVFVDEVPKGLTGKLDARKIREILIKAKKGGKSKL
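Biochemical qHTS of compounds, final roughly 60 µM downward over six points, against 10 nM purified firefly luciferase using Km concentrations of substrates (10 uM D-luciferin, 10 uM ATP) in Tris acetate pH 7.5 buffer; luminescence output.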
ELG1 DNA repair: inhibitors of ELG1-dependent DNA repair in HEK293T cells. HEK293T ELG1-luciferase reporter, luminescence, 16 h; DNA damage induced by 5-fluorouridine. Potency, µM (series often up to 46.1 µM), for the others: top-dose activity change, negative = inhibition, hits mostly inhibitors. hit rate 2.3% among 330,000; also: % is scaled to controls: 0 for no effect and ±100 for the full control effect; nearly all actives have a fitted effect of over 55% in size
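Cells (2,000 per well) received 5-fluorouridine plus test compound or DMSO and were incubated 16 hr at 37 °C, 5% CO2. Luciferase activity was read by luminescence 30 min after ONE-Glo addition; signal suppression marked inhibition of damage-induced ELG1 function.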
SMN2 splice enh: enhancers of SMN2 splice variant expression; HEK293 SMN2-luciferase splicing reporter, luminescence, 30-36 h; Potency, µM (top dose mostly 46.1 µM), for inactives: top-dose activity change, positive = activation, usual class: activators; hit rate 2.8% among 210,000; AID 1458; also: % of control where 0% means no effect; nearly all actives have a fitted effect of over 55% in size
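qHTS luciferase splicing reporter: luminescence rises when SMN2 exon 7 is included in transfected HEK293 cells. Compound exposure lasted 30-36 h at 37C, with 4.5 mM final sodium butyrate as control, followed by a ONE-Glo read.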
ELG1 genotox: inducers of genotoxicity in HEK293T ELG1-luciferase cells; HEK293T ELG1-luciferase reporter, luminescence, 16 h; Potency, µM (highest dose often 46 µM), without a hit: top-dose activity change, positive = activation, most hits filed as activators; hit rate 1.3% among 330,000; AID 504466; also: % of control where 0% means no effect; nearly all actives have a fitted effect of over 60% in size
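Cells (2,000/well) expressing the ELG1-luciferase fusion are dosed by pin tool and kept 16 hr at 37 °C, 5% CO2. Signal comes from ONE-Glo luciferase reagent after 30 min at room temperature.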
The depositor's hits bear a star; u = inconclusive; x = no result given; [ ] = remark or other dose. Calls follow the shape of the dose curve; as a rule, active = well fitted curve in the direction sought with a large enough effect; inconclusive = small, poorly fitted or top-dose-only effect, or another doubt; inactive = no such curve, though single readings can be large; an effect the other way counts as inactive or inconclusive. Potency is read from the fitted curve at half-maximal effect.

SMILES | Rab9 prom act | NPC1 promoter act | FLuc counter | ELG1 DNA repair | SMN2 splice enh | ELG1 genotox
C/C(=N\NC1=NCCN1)c1ccc(Cl)cc1 | -3% | -4% | 3% | 1% | x | 0%
CCCN(CC(=O)Nc1ccccc1C)C(=O)C1CCN(c2ncnc3sc(C)c(C)c23)CC1 | -11% | -2% | 4% | 9.2µM* | x | -13%
Cc1cc(/C=C(\C#N)C(=O)O)c(C)n1-c1ccc(Br)cc1 | 1% | -5% | 17µM* | -6% | x | 4%
CC1=C(C(=O)Nc2ccccc2)C(c2cccc(Cl)c2)n2nc(SCC(=O)c3ccc(C)cc3)nc2N1 (stereo unspecified) | x | x | -5% | x | x | x
CSc1ccc(S(=O)(=O)NCCSc2ccccn2)cc1 | -4% | 0% | u | 0% | 17% | 1%
C#CCOCCOCCOCCNc1nc(N2CCN(C(=O)CCCCCCCCCCNC(=O)[C@H](CCCCN)n3cc(C)nn3)CC2)nc(N2CCN(C(=O)CCCCCCCCCCNC(=O)[C@@H]([C@H](C)O)n3cc(C)nn3)CC2)n1 | -2% | 1% | 0% | 14µM* | x | 1%
Cc1ccc(/C=N/NC(=O)CNC(=O)c2cccs2)o1 | 3% | 0% | -3% | -19% | 1% | 1%
OCc1ccccc1OCCOc1ccc(Cl)c2cccnc12 | 25% | 27% | 19µM* | u | 29% | u
CC1(C)CC(N=C=O)CC(C)(CN=C=O)C1 (stereo unspecified) | x | x | x | x | 9% | x
Nn1c(-c2ccccc2)nc2cc(Cl)ccc2c1=O | -2% | 1% | 5% | -9% | x | 2%
O=C(Nc1cccc(-c2cn3c(n2)SCC3)c1)c1ccc2c(c1)OCO2 | u | 26% | 11µM* | u | 19% | -10%
COc1ccc2cc(CCNC(=O)c3cccs3)c(=O)[nH]c2c1 | 2µM* | 2.8µM* | 11µM* | u | 6.3µM* | u
COc1ccc(OCC(O)CNC(=O)c2ccccc2)cc1 (stereo unspecified) | -2% | 1% | -3% | -6% | x | 0%
CCOc1ccc(OCCOC(=O)CNC(=O)c2ccc(Cl)cc2Cl)cc1 | 0% | u | -15% | -3% | x | 27%
Cc1nn(-c2ccc(N3CCCC3)nn2)c(C)c1CCC(=O)Nc1ccc(F)cc1F | x | x | -14% | x | x | x
Cc1cc(=O)cc(C)n1-c1ccc(Cl)cc1 | 0% | -1% | -1% | -16% | -5% | 1%
CCCC(=O)Nc1ccc(-c2cn3cccnc3n2)cc1 | u | 28% | 17µM* | u | x | 13%
CCc1ccc2nc(N3C(=O)C(O)=C(C(=O)c4ccco4)C3c3cccs3)sc2c1 (stereo unspecified) | 1% | -5% | u | u | u | 5%
CC(Oc1ccc2c(-c3ccccc3)cc(=O)oc2c1)C(=O)O (stereo unspecified) | 12% | -1% | -17% | 0% | 11% | -3%
CCC(C)NC(=O)c1cc(-c2cccc(OC)c2)on1 (stereo unspecified) | x | x | 13µM* | x | 11µM* | x
CC(C)Sc1nsc2nc(=O)c(/C=C3\C=Nc4ccccc43)c(N)n12 | -2% | -1% | 24µM* | 1% | 1% | 0%
c1ccc(-n2ncc3c(NCc4ccco4)ncnc32)cc1 | u | u | 24µM* | u | x | 10µM*
O=C(O)c1ccc(OCc2ccccc2)c(Cl)c1 | x | x | x | x | -6%[9.22 µM] | x
Nc1nc(-c2ccc(C(=O)O)cc2)cs1 | -4% | -8% | -9% | 9% | 5% | 2%
COC(=O)c1ccc2c(c1)C(C)(C)C(/C=C/c1ccc(O)cc1)=[N+]2C | -36% | -37% | 13µM* | u | -93% | u
SMILES | Rab9 prom act | NPC1 promoter act | FLuc counter | ELG1 DNA repair | SMN2 splice enh | ELG1 genotox
O=C(O)Cc1ccc(NC(=O)c2ccc(NC(=O)C3CC3)cc2)cc1 | 19% | -2% | 17µM* | 1% | x | 0%
COc1cc(/C=N/Nc2nc(Nc3ccccc3)nc(-n3nc(C)cc3C)n2)cc(OC)c1OC | 3% | 14% | 2.7µM* | 1.8µM* | -7%[1.84 µM] | -16%
COc1ccccc1N1CCN(c2nc(N)c(C#N)c(CC#N)c2C#N)CC1 | -1% | -5% | 0% | -7% | -16% | 6%
CCN(CC)S(=O)(=O)c1ccc(Nc2ccc(-c3ccc4c(c3)OCCO4)nn2)cc1 | 18% | -6% | 11µM* | u | -14% | 8%
COc1ccc(/C=C(\C#N)c2cc(OC)c(OC)cc2[N+](=O)[O-])cc1 | -5% | 2% | 9.5µM* | -11% | x | 3%
CCc1cc(=O)oc2cc(OCc3ccc(C(=O)O)o3)ccc12 | u | u | 27µM* | u | x | 17%
O=C1c2ccccc2S(=O)(=O)N1Cc1nc2ccccc2s1 | -11% | u | 19µM* | u | -69% | 16%
COC(=O)CSc1nnc(NC(=O)c2ccc3c(c2)OCO3)s1 | u | 26% | 0.54µM* | u | x | 15µM*
Cc1ccc(CNC(=O)c2cccc3c2C(=O)c2ccc(N4CCOCC4)cc2S3(=O)=O)cc1 | -4% | 0% | -2% | 12µM* | x | -7%
CC(=O)Nc1cccc(NC(=O)Nc2cccc3ccccc23)c1 | 1% | -3% | -9% | -9% | x | -2%
COc1ccc(-n2c(=O)c3c(c4cc(OC)ccc4n3C)n(CC(=O)NCC3CCCO3)c2=O)cc1 (stereo unspecified) | x | x | -3% | x | x | x
CCOC(=O)N1CCN(c2nc(-c3ccc(OC)cc3)no2)CC1 | 20% | u | 17µM* | u | -26% | -1%
O=C(c1ccccc1Cl)N1c2ncnn2C2(CCCCC2)[C@@H]2CCCC[C@@H]21 | x | x | -14% | x | x | x
CC1CCN(S(=O)(=O)c2ccc3c(ccc(=O)n3CC(=O)NCc3ccccc3Cl)c2)CC1 | x | x | -2% | x | x | x
O=C(O)C1C2CCCCC2=C2CCCCC2C1C(=O)c1ccccc1 (stereo unspecified) | 1% | 2% | 0% | -19% | x | -5%
CCOC(=O)c1cc2c(=O)n3ccccc3nc2n(Cc2ccco2)c1=NC(=O)c1cccc(F)c1 | x | x | 0% | x | 1% | x
O=C(O)CCC(=O)Nc1ccc(C(=O)OCC(=O)c2ccc(Cl)cc2Cl)cc1 | -8% | -6% | 13µM* | u | x | 0%
CC1(C)CCC2=C(O1)c1ccccc1C(=O)C2=O | -44%[46.1 µM] | -30%[46.1 µM] | x | x | -85% | x
CCCOc1ccc(C(=O)ON=C2CCN(C)CC2)cc1 | 0% | -5% | 2% | 15% | -25% | -13%
O=c1c2sc(-c3ccccc3)cc2nc2n1CCCCC2 | 0.56µM* | 1.4µM* | 2.1µM* | u | x | u
COc1ccc(NC(=O)c2cc(S(=O)(=O)N3CCCCC3)cn2C)cc1Cl | x | x | 0% | x | x | x
Cc1ccc(NC(=O)CO/N=C/c2ccc(N(C)C)cc2)cc1 | 0% | 8% | 15µM* | 12% | -17% | 6%

Compound activity deposited in PubChem BioAssay by National Center for Advancing Translational Sciences (NCATS).
